In ChEMBL document CHEMBL3988442, “University of Dundee, Small-Polar-MMV Screening Library” (2021):
Screen size: about 48,000 compounds; about 13,000 (27%) showed an effect of 50% or more. Some of the results follow.

These compounds were tested on Wolbachia pipientis (assay: Anti-Wolbachia Cell-Based Screen). Details: 5 µM.
Format: functional
Parameters: scale not given: in the data most compounds retested in dose-response had high values

Row | SMILES | Percent Effect [%]
1 | CS(=O)(=O)N1CC[C@]2(C[C@@H](OCC3CCC3)CO2)C1 | 0.0763
2 | O=C(NCCc1ccccc1F)NCC(O)c1cccc(F)c1 (stereo not given) | 91.24
3 | O=C(O)c1ccccc1-c1ccc(CN2CCCC(O)C2)cc1 (stereo not given) | 104.1
4 | Cc1ccc(C(=O)N2C[C@@H]3CN(c4ncccn4)C[C@@H]3C2)cc1 | 3.247
5 | O=C(O)C(c1ccc2c(c1)OCCO2)N1CCSCC1 (stereo not given) | 3.219
6 | CCc1nnc2n1CCN(c1nc3ccccc3o1)C2 | -17.82
7 | CN(CCc1ccccc1)c1cnn(CC(=O)N2CCSCC2)c(=O)c1 | -7.275
8 | CCC(Sc1ncc(CO)n1C)c1ccccc1 (stereo not given) | 5.427
9 | CCn1cc(S(=O)(=O)N2CCC3(CCCN(CC4CCC4)C3=O)C2)cn1 (stereo not given) | -1.219
10 | CCC(CC)C(=O)NS(=O)(=O)c1ccc(C#N)cc1C(F)(F)F | 103.7
11 | CC(NCc1cn(CCC(N)=O)c2ccccc12)c1nncn1C (stereo not given) | -5.557
12 | O=C(Nc1ccc(-c2cnc(NCCO)nc2)cc1)[C@@H]1CCCCN1 | 129.4
13 | COC(=O)c1ccc2ccn(CC3CCNC3)c(=O)c2c1 (stereo not given) | -6.108
14 | O=C(N1CCCC(n2cncn2)C1)C1(c2cccc(F)c2)CCC1 (stereo not given) | 131.6
15 | CS(=O)(=O)N1C[C@H](C(=O)Nc2cccnc2)C[C@H]2OCC[C@H]21.O=C(O)C(F)(F)F | -10.82
16 | CNCC(=O)N1CCC(c2ccnc(Nc3ccc(C)cn3)n2)C1.Cl (stereo not given) | -6.427
17 | O[C@H]1[C@H](n2cc(-c3cncnc3)nn2)c2ccccc2C12CCNCC2 | -31.96
18 | Cc1cc(CN(C)CCC(O)c2ccccc2)nn1C (stereo not given) | -3.114
19 | Cc1ccc(OC2(C(=O)O)CCN(C(=O)c3ccc(F)cc3)CC2)cn1 | -2.115
20 | Cc1ccc2c(n1)N(C)CCN(C(=O)C1CC1)C2.O=C(O)C(F)(F)F | -19.49
21 | CN(C)CCOCC1CN(C(=O)c2cscn2)Cc2ccnn2C1 (stereo not given) | -0.6425
22 | Cc1noc(C)c1CN1CCCCC1c1nc(-c2ccccc2)no1 (stereo not given) | 11.76
23 | O=C(c1cnc(O)cn1)N(Cc1ccsc1)CC1CCCO1 (stereo not given) | -2.864
24 | CC(C)c1csc(C2CCCN(C(=O)Cn3ccccc3=O)C2)n1 (stereo not given) | -10.1
25 | CN1CCN(Cc2cn3c(n2)CN(C2CCOCC2)CC3)CC1.O=C(O)C(F)(F)F.O=C(O)C(F)(F)F.O=C(O)C(F)(F)F | 107

Row | SMILES | Percent Effect [%]
26 | O=C(Cc1ccc(O)c(F)c1)N1CCC2(CCNCC2)CC1 | 3.875
27 | Cc1cc(C2CCCN2Cc2cc(-c3ccco3)on2)on1 (stereo not given) | -89.63
28 | Cc1nc(N2CCC(C(O)c3nccn3C)CC2)c2sccc2n1 (stereo not given) | -1.351
29 | Cc1cnn(CCC(=O)N2CCC3(CCC(=O)N(CC4CC4)C3)CC2)c1 | 86.63
30 | CN(C)Cc1ccccc1CN(C)C(=O)c1ccoc1 | 83.07
31 | CC(=O)NCc1nnc2n1CCN(c1ncnc3c(C)csc13)CC2 | -2.169
32 | COc1ccc(C(C)(C)C(=O)NCc2n[nH]c(=O)[nH]2)cc1 | -12.5
33 | Cn1c2c(ccc1=O)CC(Nc1ncc(F)cn1)CC2.O=C(O)C(F)(F)F (stereo not given) | -3.561
34 | CC(C)C(C)n1nccc1NC(=O)Cn1cnc2ccccc21 (stereo not given) | 92.25
35 | CC1(c2ccccc2)CCC(=O)N(CCN2CCOCC2)C1 (stereo not given) | 8.315
36 | CCC(=O)Nc1ccc2c(ccn2CCOC)c1 | 8.893
37 | CCS(=O)(=O)c1ccc2oc([C@H]3CCN(Cc4ccncc4)C3)nc2c1 | -3.63
38 | CSc1ccc(-c2nc(CN3CCC(CN)C3)c(C)o2)cc1 (stereo not given) | -1.027
39 | CCN(CC)C(=O)N1CCN(CCc2ccncc2)CC1 | 2.653
40 | CC(C)CN1CC(C(=O)NCCOc2ccc3c(c2)OCO3)CC1=O (stereo not given) | 103.1
41 | Nc1nc(N)c2c(n1)OC1(CCN(C(=O)CC3CCNCC3)CC1)C2 | 145.9
42 | Cn1ccnc1-c1cn(CCc2nnc(N)s2)nn1 | 90.14
43 | Cc1nnc2n1CC(CNCc1nc(-c3cccs3)no1)CC2 (stereo not given) | -7.356
44 | CN1CCCC1CCNC(=O)Nc1ccccc1 (stereo not given) | 124.8
45 | CCCS(=O)(=O)N1CC[C@H]2O[C@H](c3nnc(C)o3)CC[C@H]21 | -25.7
46 | CSCCC(O)C(=O)N1CCN(Cc2cccc(Cl)c2)CC1 (stereo not given) | 8.238
47 | Cc1cscc1C(=O)N1CCCC1CC(=O)c1cnn(C)c1 (stereo not given) | 127.4
48 | CCCN1CC[C@@H]2[C@@H](CO[C@H]2CNC(=O)c2nccn2C)C1.O=C(O)C(F)(F)F | -3.77
49 | O=C(NCC[S+]([O-])c1ccccc1)NCC(F)(F)F (stereo not given) | -2.779
50 | NC(=O)NCC1CCCCN1Cc1nc(-c2ccco2)no1 (stereo not given) | 116.5

Row | SMILES | Percent Effect [%]
51 | CNC(=O)c1ccc(-c2ccc(CNC(=O)COC)cc2)nc1C | 125.2
52 | Cc1ccc(C)c2c1NC(=O)C2CC(=O)O (stereo not given) | 5.742
53 | COc1ccc(NC(C)C(=O)N2CCN(Cc3ccccc3)CC2)cn1 (stereo not given) | 10.35
54 | Cc1cccc(CN2CCc3onc(CN(C)C)c3C2)n1 | 101.4
55 | CN(C)C(=O)N[C@@H]1CN(C2CCOCC2)[C@@H]2CCCO[C@@H]21.O=C(O)C(F)(F)F | -11.3
56 | Cn1ccnc1NC[C@@H]1CCC[C@@H]2CN(CC3CC3)C[C@@H]21.O=C(O)C(F)(F)F | 12.38
57 | Cc1occc1C(=O)N1CCOCC2(CCN(Cc3nccs3)C2)C1.O=C(O)C(F)(F)F (stereo not given) | -1.117
58 | CC(C)C(Nc1nc(C(F)(F)F)nc2ccccc12)C(=O)O (stereo not given) | 2.163
59 | Cn1cc(C2CCCN2C(=O)CCCOCc2ccccc2)cn1 (stereo not given) | 2.254
60 | Cc1nn(C)c(C)c1C1CCCN1C(=O)c1ccc(Cl)o1 (stereo not given) | -7.187
61 | COc1ccccc1CC(=O)N1CC[C@@]2(CCCO2)[C@@H](OC)C1 | 3.075
62 | CCCn1[nH]cc/c1=N\C(=O)CN1CCn2c(nnc2C2CC2)C1 | -10.08
63 | COCCN(C/C=C/c1ccccc1)Cc1[nH]cnc1C | 0.6053
64 | Cc1ccc(CN(C)C(=O)CN2CCCC2c2cnn(C)c2)o1 (stereo not given) | -1.976
65 | O=C(COc1ccc2c(c1)CCC2)NS(=O)(=O)c1cncc(Br)c1 | -16.45
66 | CCS(=O)(=O)N1CCCn2nnc(CNC(C)=O)c2C1 | 115.8439
67 | O=C1OCCN1CCNCC1(O)CCCN(CCC2CCCCC2)C1=O (stereo not given) | 3.585
68 | CC1N(C)C(=O)COC12CCN(Cc1nccs1)CC2.O=C(O)C(F)(F)F (stereo not given) | 126.1
69 | CC(C#N)CN(C)Cc1c(Cl)ccc2cccnc12 (stereo not given) | 4.156
70 | NS(=O)(=O)NCc1cc(-c2ccco2)n(CC(F)(F)F)n1 | 112.6
71 | CCCN1CCC(N2CCC(Cn3cc(CC(C)O)nn3)CC2)CC1 (stereo not given) | -21.76
72 | CCN(CC)Cc1cnc2n1CCN(Cc1c(C)noc1C)CC2.O=C(O)C(F)(F)F.O=C(O)C(F)(F)F | -10.46
73 | COCC(=O)N1CCC2(CCC2NS(=O)(=O)c2ccccc2)CC1 (stereo not given) | 2.757
74 | O=C(O)C(F)(F)F.O=C(c1cnccn1)N1CCCC2(CCN(Cc3ccsc3)C2)C1 (stereo not given) | 100.1
75 | NC(=O)CC1CCN(S(=O)(=O)c2cnn(-c3ccccc3)c2)CC1 | 23.91

Row | SMILES | Percent Effect [%]
76 | NCCCn1nc(C(F)(F)F)c2c1CCC2 | 77.67
77 | CC(C)c1noc(C2CCCN2S(=O)(=O)Cc2ccc(F)cc2)n1 (stereo not given) | -21.21
78 | COCc1cc(CC2(NC3CCCCC3)COC2)no1 | 18.94
79 | COc1cc(CNCCc2nc(C)cs2)cc2c1OCCO2.Cl | -10.19
80 | CC(C)c1nnsc1CN1CCc2[nH]nc(-c3ccc(Cl)cc3)c2C1 | -32.01
81 | Cc1ccc(CNc2ccn(CCc3ccncc3)n2)s1 | 19.44
82 | O=C(c1ccc(F)cc1F)N1CC[C@H](O)[C@@H](N2CCOCC2)CC1 | 0.4748
83 | CC(C)OCc1ncn2c1CN(Cc1nccs1)CCC2.O=C(O)C(F)(F)F | 19.89
84 | Cn1cc(CN(Cc2ccccc2)CC(O)c2cccs2)cn1 (stereo not given) | -0.3984
85 | CCS(=O)(=O)N1CCC(c2nccn2Cc2ccccn2)CC1 | -0.918
86 | C/C(=C\c1ccco1)CN(C)C(C)c1ccccn1 (stereo not given) | 4.306
87 | COCc1noc(-c2nn(-c3ccccc3F)c3c2CCC3)n1 | -4.596
88 | COCCCC1CCCCN1S(=O)(=O)c1cccc(C#N)c1 (stereo not given) | 99.73
89 | Cc1nc(C2CCN(C(=O)c3ccc(=O)n(C)c3)CC2)c2sccn12 | -4.246
90 | O=c1n(CCn2cccc2)nc(C2CCNCC2)n1Cc1ccccc1 | -16.93
91 | CC(C)(C)c1cc(NC(=O)C2CCCO2)n(-c2ccccn2)n1 (stereo not given) | -31.1
92 | CCOc1ccc(N2CCCN=C2NC(=O)c2ccccc2C)cc1 | -3.123
93 | O=C(Nc1cnccn1)[C@@H]1COC[C@H]2CN(C3CCCC3)C[C@H]21.O=C(O)C(F)(F)F | 2.256
94 | CCn1nnc(NCc2cc(Cl)cc(Cl)c2OC)n1 | 112
95 | CN(Cc1ccncc1)C1COC2(CCN(c3ncc(F)cn3)CC2)C1.O=C(O)C(F)(F)F.O=C(O)C(F)(F)F (stereo not given) | -12.58
96 | Cc1ccc(CNc2cc(N3CCCC3CO)ncn2)s1 (stereo not given) | 116.3
97 | NC(=O)c1cncc(N2CCN(Cc3cccc4nsnc34)CC2)n1 | -24.77
98 | Cc1cc(C)n(CC2(CNC(=O)C(c3ccccc3C)N(C)C)CC2)n1 (stereo not given) | -3.627
99 | Cc1ccc(OCCC(=O)NC2CC(=O)N(C)C2)cc1C (stereo not given) | -10.49
100 | CNC(=O)c1ccc(N(C)C2CCC2)nn1 | -0.7532
